The record followed here is PubChem BioAssay AID1508600 (Functional Genomics Laboratory (NCATS/FGL), 2020).

In all, about 53,000 sequences went through this assay and about 3,700 (7%) were called active.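 The calls were made as follows: active = gene knockdowns whose robust z-score for IL-1 alpha signal is at least 2 or at most -2, so actives lie on both sides; inactive = the rest.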 The entries come from a sample that favours actives as a whole.

This experiment can be described thus: Components of the Cytosolic LPS Sensing Pathway: Gene Identification via Genome-wide siRNA Screen.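 Also: robust z of the log signal after scaling to non-targeting control siRNA wells of the plate.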 The note with it: RAW264.7 macrophages, IL-1a HTRF, actives lie on both sides, screened at 100 nM (by protocol), cells primed 5 h with Pam3CSK4 first. Put shortly:
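Knockdown: 100 nM siRNA, 48h, RAW264.7. Stimulation: Pam3CSK4 5 h, then LipidA via TransIT-TKO 24 h. Output: supernatant IL-1a HTRF, negative-control-normalized, log robust z-score; viability by CellTiter-Glo.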
On the technique in general: In TR-FRET formats the signal depends on donor and acceptor labels being close together.
As to GCGACUGACCUUCAAACUGTT against Piwil4, the z-score is 0.193 (inactive).

In the case of GGUCAAGUCAAGAGUGAGATT against BC048562, the z-score is 0.2 (inactive).

For GGAAAAGUCCAAGUUUGAATT against Hmgb2, the z-score was -0.104 (inactive).

For the sequence GCUGGAUUUGGACUCUUAGTT against Vmn1r16, the z-score was 1.1 (inactive).

For the sequence ACCUUUGUCCUUUUGUUGUTT against Defb15, the z-score is 2.01 (active).

In the case of CGGCCUACAACUACCCAACTT against Tekt3, the z-score was 1.02 (inactive).

For GGUUUCUGGAAGAAACUGGTT against Polr1a, the z-score was -0.927 (inactive).

Consider CCAAUGAGAGUUCUAUGAUTT against Cxxc4, for which the z-score is -0.192 (inactive).

On to GCUCAGAUUUGCUUUAUGATT against Ube2r2, for which the z-score is 0.367 (inactive).

As for GGAAAUAUGGCAAGAAUUUTT against Rgs7, the z-score is 0.781 (inactive).

As for GGGAAGCAAUAAGUCGCCUTT against Shc4, the z-score is 0.394 (inactive).

For GGAGUAUUAUGAAGUGUUGTT against Aip, the z-score is 0.108 (inactive).

For GCGAUUAUUUCGCUUUGGATT against Pcdha12, the z-score is -0.502 (inactive).

With GGUAUUUGUAAAUUUGAGGTT against Atl1, the z-score is 0.309 (inactive).

As to CCAAUUUUGUCAUAGGACATT against Plbd1, the z-score was -0.107 (inactive).

As to GUCAUCAUGAACCAAGAGATT against Olfr713, the z-score was -2.18 (active).

In the case of CCCUCUAUCAGUUACCCUGTT against Mcpt2, the z-score is 0.686 (inactive).

As for GCAUCAGAGAAGUGCGAGCTT against Pafah2, the z-score was -0.0121 (inactive).

As to GGCCUUUGAUGACUUCAUCTT against Cacna1h, the z-score was 0.904 (inactive).

Turning to GGGCAAUUCUAUCAAAGAGTT against Gps1, the z-score was -2.14 (active).

For the sequence GGAAGAUUUCUUCAAACGCTT against Lhx4, the z-score was -0.167 (inactive).

Turning to UAAGGCCAUCUAGUGGAGATT against C8g, the z-score was -0.199 (inactive).

Regarding GGCAGUGGGAUUACAAUGATT against Med12, the z-score is 2.02 (active).

As for GCAGACAGAUCGCUUCAACTT against Dok4, the z-score is -0.882 (inactive).

On to GGUCCUACAGGAGAAGAUCTT against Tekt2, for which the z-score was -2.09 (active).

In the case of GCUGAAUGAUAUGGAACCUTT against Vapa, the z-score was -1.76 (inactive).

With GCUAAUUGUUCACUAAAGGTT against 1700029H14Rik, the z-score was 0.655 (inactive).

Take GCCUAUUUGACGUGCAGAGTT against Crocc: the z-score was -0.0336 (inactive).

With GCACCUCCACAAGAAUGAATT against Six2, the z-score was 0.466 (inactive).

For the sequence GGAGAUGAAGCUCUGGAUATT against Spock2, the z-score is 0.132 (inactive).

As to GCUCUGUUCACACGUUUAATT against Arhgap10, the z-score is -0.898 (inactive).

As to GGUCGAACUUCUGUGCCAUTT against Slc39a8, the z-score is 2.39 (active).

Consider GGAAGAAAUGUCAUCACAATT against Heph, for which the z-score is 0.193 (inactive).

Take GGCGUAAACAUGGUGUGCATT against Taok3: the z-score is -0.807 (inactive).

For CCACCAUUUAUAUUUGGUUTT against Slc35g1, the z-score is -0.298 (inactive).

Regarding GGCAGAAACAGUCCUUGUUTT against Gfra4, the z-score was -1.54 (inactive).

For GCUUGCUAGAUUGGUGUUGTT against Arhgap17, the z-score is 3.32 (active).

Regarding GGAAGUGGAAAAACUGGUGTT against Ddx1, the z-score is -1.21 (inactive).

CGAUCGAUAAAUGUAAUGATT against Heatr5a: the z-score is -0.0662 (inactive).

Take GGUCCGAAAGGCAGCUAUATT against Fcer1g: the z-score is -2.17 (active).

With GGCUGCCUAACUGAUAACATT against Inpp4b, the z-score is 0.24 (inactive).

With CCUGGUUAAAGGUUAUCCATT against Commd7, the z-score was -3.9e-05 (inactive).

In the case of GGACUGAAGUGAAAUAAAUTT against Trav13-5, the z-score was -0.949 (inactive).

GGCUAAAUUCUACUUGAUATT against Ppfibp1: the z-score is -1.89 (inactive).

Regarding GGGACAAAAGCAAUCAAACTT against H2-M11, the z-score was 2.06 (active).

Take CGAAACCUCUAAGAAGAUATT against Pole: the z-score was -0.264 (inactive).

In the case of GGACAAGACCAUCUUCGAUTT against Sectm1a, the z-score is 0.21 (inactive).

GGCACCUGUUAAAAAUGAATT against Prag1: the z-score is -0.771 (inactive).

As to GCCAAUAGCUCCAGCUUGATT against Olfr668, the z-score is 0.534 (inactive).

On to GGCAUGAAUACAUCACAGCTT against Vmn1r220, for which the z-score was -0.808 (inactive).

As for CGUCUGUUUACCUCAUGAATT against Arid3a, the z-score was -0.769 (inactive).

Take GGCAUGAGUGCAUUUGCUATT against Ifi203: the z-score is -0.673 (inactive).

Consider GCUAUUCGUUUCUUAUAACTT against Slc19a3, for which the z-score is 0.83 (inactive).

As for CGUGGUCUUCACGAUUGGATT against Pde4c, the z-score was 3.71 (active).

Consider GCCUUCAAGCCAAAGAUAGTT against Lin54, for which the z-score is -0.582 (inactive).

Take “GCCUGGUCUCACUAUGUAGTT against Hpvc2”: the z-score is 0.129 (inactive).

In the case of GGCCAUUUCUUUCAUAGAUTT against Dusp6, the z-score is 0.509 (inactive).

On to GGCUGAGAACAAUAUGUAUTT against Ccdc80, for which the z-score was 0.323 (inactive).

Take GGUUCUUAUCUCUAUUCAGTT against Olfr1270: the z-score was 0.432 (inactive).

Take GGUCUGGUCAUCUCAGUUUTT against Tmem159: the z-score was 3.53 (active).

As to GGGAAACAAACAGAAGAACTT against Cfap65, the z-score is -1.2 (inactive).

Turning to GGAACUGACUGCCUAUUCCTT against Gnb3, the z-score is 1.08 (inactive).

In the case of CCUACACCUAGAAAUCUAGTT against Gpr3, the z-score is 1.52 (inactive).

CCUCACCAAACCUUGUUGATT against Cd300lg: the z-score was -1.57 (inactive).

GGGAAAGAUAAGCUCAAGGTT against Sh2d2a: the z-score was 1.32 (inactive).

For GGAGAAAGAGAAAAUCGCUTT against Csnk1g2, the z-score is -0.736 (inactive).

With GGAGAAGAAAACAUCAAGUTT against Hrh3, the z-score is 2.52 (active).

As to GGUCAGAUACAAUGUAUAUTT against Ap1s3, the z-score is -0.793 (inactive).

Take GGAUGAACACUGUUACAAATT against Tusc3: the z-score was 0.352 (inactive).
